Most compounds without a hit are left out; they make up all but 1.2% or so of the library.
EPAC1 antag: antagonists of human EPAC1. 360,000 tested, 0.14% active. Potency, µM (highest dose often 115 µM), for the others: top-dose activity change, negative = inhibition, actives largely listed as inhibitors. O95398. EPAC1 GEF assay, Rap1b-BODIPY-GDP exchange fluorescence;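 note: plate controls were vehicle for no effect and positive control for full effect; nearly all actives have a fitted effect of over 50% in size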
Target sequence (O95398 whole entry, looked up): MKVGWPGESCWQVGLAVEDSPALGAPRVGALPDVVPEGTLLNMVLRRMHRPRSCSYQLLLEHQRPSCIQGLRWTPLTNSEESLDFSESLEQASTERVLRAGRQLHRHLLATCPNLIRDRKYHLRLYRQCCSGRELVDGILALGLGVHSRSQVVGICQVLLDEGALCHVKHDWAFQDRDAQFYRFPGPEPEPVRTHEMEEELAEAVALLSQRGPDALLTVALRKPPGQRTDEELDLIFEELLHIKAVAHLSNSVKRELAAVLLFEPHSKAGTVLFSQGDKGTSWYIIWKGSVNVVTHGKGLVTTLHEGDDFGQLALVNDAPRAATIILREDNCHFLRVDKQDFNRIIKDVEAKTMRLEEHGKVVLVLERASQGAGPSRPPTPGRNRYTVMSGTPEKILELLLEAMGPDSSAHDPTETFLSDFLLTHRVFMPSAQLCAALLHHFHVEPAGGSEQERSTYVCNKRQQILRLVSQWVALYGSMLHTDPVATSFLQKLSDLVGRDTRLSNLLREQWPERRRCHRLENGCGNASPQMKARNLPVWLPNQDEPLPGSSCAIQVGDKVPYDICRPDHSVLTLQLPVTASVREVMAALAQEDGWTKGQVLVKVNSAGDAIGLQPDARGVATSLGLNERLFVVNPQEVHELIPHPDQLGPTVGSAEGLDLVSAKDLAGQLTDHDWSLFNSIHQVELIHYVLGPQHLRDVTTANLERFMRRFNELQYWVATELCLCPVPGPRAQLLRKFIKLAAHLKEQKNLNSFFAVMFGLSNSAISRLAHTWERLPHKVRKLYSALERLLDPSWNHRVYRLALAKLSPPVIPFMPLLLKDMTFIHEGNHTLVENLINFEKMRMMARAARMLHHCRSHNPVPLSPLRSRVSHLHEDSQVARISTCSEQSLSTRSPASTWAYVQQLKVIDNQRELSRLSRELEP
EPAC1 agonist: agonists of human EPAC1 | Potency, µM (titrated, usually from 154 µM), without a hit: at the top dose activation, hits mostly activators | EPAC1 agonist qHTS, biochemical assay; response scale: 100% = response to 6.5 mM cAMP | AID 720707 | 360,000 tested, 0.073% active; note: nearly all actives have a fitted effect of over 60% in size
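EPAC1 100 nM, Rap1B–BODIPY-GDP 250 nM, unlabeled GDP 50 uM; compound titration; 5 min RT; kinetic read ex480/em540 at 5-min intervals ×30 min; data normalized to 6.5 mM cAMP agonist control.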
EPAC2 antag: antagonists of human EPAC2. Q8WZA2. EPAC2 GEF exchange of Rap1B-BODIPY-GDP, fluorescence. Potency, µM (doses to about 114 µM), for inactives: at the highest dose activity, negative = inhibition, usual class: inhibitors. 360,000 tested, 0.18% active; note: % is set by controls: 0 for no effect and ±100 for the full control effect; nearly all actives have a fitted effect of over 45% in size
VDR inh: vitamin D3 receptor (human) inhibition; Potency, µM, without a hit: max response, negative = inhibition, actives largely listed as inhibitors; P11473; VDR-SRC2-3 peptide fluorescence polarization, 2 h; 400,000 tested, 0.93% active; note: % is set by controls: 0 for no effect and ±100 for the full control effect
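Fluorescence polarization assay measuring small-molecule disruption of VDR binding to the coregulator peptide SRC2-3. Compounds were pin-transferred (23 nl) into the reagent mix and incubated 2 h at room temperature before reading.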
USP1-UAF1 inh: blocks the human USP1/UAF1 deubiquitinase complex. O94782. recombinant USP1/UAF1, Ub-Rhodamine cleavage fluorescence. Potency, µM (titrated, usually from 57.1 µM), without a hit: at the top dose activity change, negative = inhibition, hits mostly inhibitors. 390,000 tested, 0.23% active. AID 743255; note: % is set by controls: 0 for no effect and ±100 for the full control effect; nearly all actives have a fitted effect of over 60% in size
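High-throughput fluorogenic screen: 1nM USP1/UAF1 complex, Ub-Rho substrate 150nM final, 50mM HEPES pH 7.8 with 0.5mM EDTA, 0.1 mg/ml BSA, 1mM TCEP and 0.01% Tween-20.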
EPAC2 ag: agonists of human EPAC2 (RAPGEF4); Q8WZA2; EPAC2 activation, biochemical qHTS; response scale: 100% = 6.5 mM cAMP response; Potency, µM (top dose mostly 154 µM), for inactives: at the top dose activation, hits mostly activators; 360,000 tested, 0.079% active; note: nearly all actives have a fitted effect of over 50% in size
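Each well held 100 nM EPAC2, 250 nM RAP1B-BODIPY-GDP and 50 uM GDP. Fluorescence, read at 5-min intervals to 30 min, was referenced to a 6.5 mM cAMP positive control.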
The depositor's hits bear a star; i = inactive; ? = inconclusive; . = no result given. Calls come from the whole dose curve; as a rule, active = well fitted curve in the direction sought with a large enough effect; inconclusive = small, poorly fitted or top-dose-only effect, or another doubt; inactive = no such curve, though single readings can be large; an effect the other way counts as inactive or inconclusive. Potency is the fitted concentration of half-maximal effect.

SMILES | EPAC1 antag | EPAC1 agonist | EPAC2 antag | VDR inh | USP1-UAF1 inh | EPAC2 ag
Cc1nc(-c2ccc(Cl)cc2)oc1COC(C)(C)C(=O)O | . | . | . | 15.4% | . | .
Clc1cc(NCc2ccccc2)ncn1 | 9.3% | -11.0% | 4.7% | -5.3% | -26.9% | -2.8%
C[C@H](N)C(=O)N[C@@H](CO)C(=O)N[C@H](C(=O)N[C@H](C(=O)N[C@H](C(=O)N[C@@H](CC(N)=O)C(=O)N[C@@H](Cc1ccc(O)cc1)C(=O)N[C@H](C(=O)O)[C@@H](C)O)[C@@H](C)O)[C@@H](C)O)[C@@H](C)O | . | . | . | 2.0% | . | .
Cc1ccccc1Cn1c(=O)n(CCCCC(=O)NCCc2ccccc2)c(=O)c2ccccc21 | . | . | . | 9.8% | -25.7% | .
O=C(Nc1sc2c(c1C(=O)O)CCCC2)c1ccc(Cl)cc1 | 28.2µM* | -10.0% | -13.7% | -16.7% | -20.7% | -1.9%
c1coc(-c2nc3ccccc3nc2-c2ccco2)c1 | -8.1% | 1.1% | -1.7% | ? | -17.3% | 9.8%
Cc1noc(C)c1CSc1nc2ccccc2n1CCc1ccccc1 | -3.9% | 26.0% | -2.7% | 79.4µM* | -21.4% | 23.9%
CC(C)c1nnc(NC(=O)c2nc(SCc3ccc(F)cc3)ncc2Cl)s1 | . | . | . | 0.5% | -12.5% | .
CO/N=C(/C(=O)N[C@@H]1C(=O)N2C(C(=O)O)=C(CSc3cnns3)CS[C@H]12)c1csc(N)n1 | . | . | . | 35.5µM* | . | .
CC(=O)c1ccc(OC(=O)CCc2nc3ccccc3s2)cc1 | 6.1% | 3.5% | 2.5% | 39.8µM* | -16.1% | 13.9%
Cc1cc(NC(=O)c2ccccc2F)n(-c2nc3ccccc3[nH]2)n1 | -9.4% | -0.5% | -22.2% | -12.2% | -16.6% | -3.8%
COc1ccc2oc(=O)cc(CN3CCN(C(=O)c4ccccc4)CC3)c2c1 | . | . | . | 1.4% | -7.1% | .
CCOC(=O)c1ccc(N2N=C(C)/C(=C/C=C/c3ccco3)C2=O)cc1 | 6.6% | -2.0% | 3.1% | -14.9% | -24.4% | -0.1%
Cc1ccc(C2=N/C(=C\c3c(C)nn(-c4ccccc4)c3N3CCCC3)C(=O)O2)cc1 | 10.6% | -2.6% | 35.8% | 4.3% | -18.1% | 100µM*
CCOc1cc(/C=C\[N+](=O)[O-])ccc1OCC(=O)Nc1ccccc1C | 4.8% | 10.8% | -19.8% | 4.47µM* | -9.4% | -1.6%
COc1ccccc1NS(=O)(=O)c1cc(NC(=O)C(C)C)ccc1N1CCCCC1 | -4.8% | 7.6% | -3.9% | 79.4µM* | -6.5% | -3.6%
CN(CC(=O)Nc1ccccc1Sc1ccccc1)C1CCCCC1 | ? | 0.2% | 50.1µM* | -22.9% | -2.0% | 25.0%
O=C(O)CCC(=O)Nc1ccccc1Oc1ccccc1 | 9.7% | 5.4% | 6.1% | 79.4µM* | -12.4% | 9.7%
CCCSc1nc(C)cc(C)c1S(=O)(=O)c1ccccc1C | ? | -4.2% | 10µM* | 8.1% | -4.8% | -0.1%
O=C1C=CC2(C=C1)O[C@H](Cc1ccccc1)[C@@H](Cc1ccccc1)O2 | -16.8% | -13.5% | 4.0% | 14.1µM* | -20.4% | -15.0%
COc1ccc(OC)c(-n2nnnc2SCC(=O)N2CCN(C(=O)c3ccco3)CC2)c1 | 9.0% | 9.3% | 0.2% | 70.8µM* | -1.3% | 14.7%
O=C(O)c1ccccc1NS(=O)(=O)c1ccc(NN=Cc2cccc(Cl)c2)c([N+](=O)[O-])c1 | 50.1µM* | -3.2% | ? | ? | ? | -7.6%
COc1cc(NC(C)CCCNC(C)C)c2ncccc2c1OC (stereo unspecified) | -0.6% | 0.1% | -3.3% | ? | ? | -1.1%
CCCCCCCC1=CC2=C(Cl)C(=O)C(C)(OC(C)=O)C(=O)C2=CN1C (stereo unspecified) | . | . | . | 70.8µM* | . | .
CN(C)Cc1c(O)ccc2ccccc12 | -7.0% | -6.5% | 15.2% | -26.3% | -18.0% | 4.5%
SMILES | EPAC1 antag | EPAC1 agonist | EPAC2 antag | VDR inh | USP1-UAF1 inh | EPAC2 ag
CC(=O)NC(c1ccco1)c1cc(Cl)c2cccnc2c1O (stereo unspecified) | -11.6% | 5.3% | ? | . | . | 1.8%
CCN1C(=O)[C@H]2[C@H]3CN=C(SCC(=O)c4ccccc4)N3[C@@](C)(C(=O)OC)[C@H]2C1=O | -3.3% | 10.5% | -2.1% | 44.7µM* | -16.5% | 5.3%
N=c1oc2c3c4c(cc2cc1C(=O)Nc1ccccc1)CCCN4CCC3 | i | ? | i | -12.4% | 10µM* | 112µM*
O=C(CCCC[C@@H]1SC[C@H]2NC(=O)N[C@H]12)Nc1ccc(C(=O)O)cc1 | . | . | . | 12.3% | . | .
COC(=O)[C@H]1O[C@@H](c2cc(OC)c(C)c(OC)c2OCc2ccccc2)[C@H](C)[C@H]2O[C@@]12C | . | . | . | 0.4% | . | .
CC(=O)Nc1sc(N/N=C\c2cccc(Cl)c2)nc1-c1cccs1 | 2.8% | 9.9% | 16.4% | 7.08µM* | -14.7% | 0.5%
CCCCCCCCCCC/C=C\C/C=C\CCCC(=O)O | . | . | . | -0.9% | . | .
NC(CS)C(=O)O (stereo unspecified) | . | . | . | 44.7µM* | . | .
CC(=O)OCON[N+]([O-])=NC(C)C | . | . | . | -17.6% | . | .
CC(=O)Nc1ccn(C2OC(C(COC(C)=O)NC(=O)C(Cc3ccccc3)NC(=O)OC(C)(C)C)C(OC(C)=O)C2OC(C)=O)c(=O)n1 (stereo unspecified) | . | . | . | 11.6% | . | .
CSCC[C@H](NC(=O)[C@H](CC(C)C)N(C)C(=O)[C@@H]1CCCN1C(=O)[C@H](Cc1ccccc1)NC(=O)[C@H](Cc1ccccc1)NC(=O)CCC(C)N)C(=O)O (stereo partly specified) | . | . | . | -11.2% | . | .
CCOc1ccc(-c2nc(SCC(=O)c3ccccc3)n[nH]2)cc1 | . | . | . | -2.0% | ? | .
CCOC(=O)c1sc(NC(=O)c2cc(-c3ccc(C)cc3)nc3ccccc23)c(C#N)c1C | -4.0% | -5.6% | -1.2% | 79.4µM* | -7.5% | -9.5%
CNc1nc(-c2ccccc2C)nc2ccccc12 | . | . | . | 44.7µM* | . | .
CCOC(=O)c1c(-c2ccccc2)csc1NC(=O)c1cc(-c2ccc(Br)cc2)on1 | . | . | . | 79.4µM* | -21.4% | .
Cc1cccc(-n2c(C)cc(/C=C3\C(=N)N4N=C(CC(C)C)SC4=NC3=O)c2C)c1 | 8.3% | -3.6% | 12.4% | 1.0% | -17.9% | 3.8%
COc1ccc(NC(=O)CSc2ccc3c4c(cccc24)C(=O)c2ccccc2-3)cc1 | 17.4% | 19.3% | 12.6% | -3.0% | 25.1µM* | 20.2%
O=C(N/N=C/c1ccc(Sc2ccccn2)o1)c1cc2ccccc2cc1O | 56.2µM* | 1.3% | 1.2% | -17.2% | ? | 0.9%
S=C1NC2=C(CCC/C2=C\c2ccc(Cl)cc2)C(c2ccc(Cl)cc2)N1 (stereo unspecified) | 13.3% | -7.8% | 5.1% | ? | -9.0% | 9.5%
O=C(O)COc1ccc(/C=C/C(=O)c2ccc3ccccc3c2)cc1 | ? | -0.7% | ? | 28.2µM* | -13.9% | 9.1%
Cc1ccc2c(=O)c3cccc(CC(=O)O)c3oc2c1C | . | . | . | 4.2% | . | .
